According to PubChem BioAssay (NCI):
About 79,000 compounds went through this panel and 15% of them were active in at least one assay; those are over-represented in the sample as a whole. Unmarked numbers belong to inactive results. The source made the active and inactive calls. Rule as the data show it: active = growth inhibition above about 70%; inactive = the rest.

Tests used:
[1] = NCI Yeast Anticancer Drug Screen. Data for the rad52 strain (AID 147);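 also: 0% = growth of vehicle-treated control cultures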; details: S. cerevisiae rad52 mutant growth inhibition, hits give high values
How it was run: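 Here a repair-compromised yeast strain receives each compound; its growth is then quantified and normalised to vehicle-only controls.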

[2] = NCI Yeast Anticancer Drug Screen. Data for the wt1 strain (AID 149);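 also: 0% = growth of vehicle-treated wt1 cultures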; details: S. cerevisiae wt1 strain (SPY 50644) growth inhibition, hits give high values
How it was run: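 Measured: growth of wt1 yeast under compound versus vehicle treatment, reported as inhibition.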

[3] = NCI Yeast Anticancer Drug Screen. Data for the rad50EPP+ strain (AID 151);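 also: 0% = growth of vehicle-treated control cultures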; details: S. cerevisiae rad50 mutant strain, hits give high values
How it was run: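 Read-out is yeast growth inhibition relative to vehicle; cells used were the rad50EPP+ strain.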

[4] = NCI Yeast Anticancer Drug Screen. Data for the mgt1 strain (AID 153); details: S. cerevisiae mgt1 mutant growth inhibition, hits give high values
How it was run: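 Measured: inhibition of mgt1 yeast growth by compound, normalized to vehicle-treated cultures.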

[5] = NCI Yeast Anticancer Drug Screen. Data for the rad50 strain (AID 155);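 also: 0% = growth of vehicle-only cultures of the same strain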; details: S. cerevisiae rad50 strain growth inhibition, hits give high values
How it was run: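 Growth of the mutant yeast was measured after compound exposure and referenced to vehicle-treated cultures.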

[6] = NCI Yeast Anticancer Drug Screen. Data for the mec2-1 strain (AID 157); details: S. cerevisiae mec2-1 strain, hits give high values
How it was run: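 Using mec2-1 yeast: add compound, measure growth, express inhibition versus vehicle-treated cultures.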

[7] = NCI Yeast Anticancer Drug Screen. Data for the sgs1 mgt1 strain (AID 161);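 also: 0% = growth of cultures given vehicle only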; details: S. cerevisiae sgs1 mgt1 strain, hits give high values
How it was run: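 This yeast growth screen uses a strain with defined DNA-repair lesions; compound-treated growth is compared with vehicle-treated growth.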

[8] = NCI Yeast Anticancer Drug Screen. Data for the CLN2oe strain (AID 163);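 also: 0% = growth of vehicle-only control cultures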; details: S. cerevisiae CLN2oe strain, hits give high values
How it was run: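 Whole-cell yeast growth assay. A strain engineered for altered cell-cycle control received compound, and inhibition relative to vehicle-treated cultures was recorded.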

[9] = NCI Yeast Anticancer Drug Screen. Data for the cln2 rad14 strain (AID 165);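 also: 0% = growth equal to vehicle treated cultures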; details: S. cerevisiae cln2 rad14 strain, hits give high values
How it was run: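 Yeast strain cln2 rad14, bearing defects in cell cycle control and DNA repair, serves as the test system; values reflect growth inhibition compared with vehicle.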

[10] = NCI Yeast Anticancer Drug Screen. Data for the bub3 strain (AID 167); details: S. cerevisiae bub3 mutant strain, hits give high values
How it was run: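 Whole-cell yeast assay. The mutant strain was incubated with compounds, and growth inhibition was determined by comparison with vehicle-treated cells.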

[11] = NCI Yeast Anticancer Drug Screen. Data for the wt2 strain (AID 169);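 also: 0% = growth of vehicle-treated yeast cultures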; details: S. cerevisiae wt2 strain growth inhibition, hits give high values
How it was run: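 Treated yeast vs. vehicle-treated yeast: growth inhibition determined.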

[12] = NCI Yeast Anticancer Drug Screen. Data for the mlh1 strain (AID 171);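 also: 0% = growth of vehicle-treated control cultures of the same strain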; details: S. cerevisiae mlh1 strain growth inhibition, hits give high values
How it was run: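 A yeast strain with a defined genetic lesion serves as the test organism. Cultures receive compound or vehicle, and growth is measured.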

[13] = NCI Yeast Anticancer Drug Screen. Data for the sgs1 strain (AID 173);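 also: 0% = growth of vehicle-only control cultures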; details: S. cerevisiae sgs1 mutant, hits give high values
How it was run: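 A genetically defined yeast mutant is incubated with the test compound, and its growth is compared to that of the same strain given vehicle.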

[14] = NCI Yeast Anticancer Drug Screen. Data for the mlh1 rad18 strain (AID 175); details: S. cerevisiae mlh1 rad18 strain growth inhibition, hits give high values
How it was run: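 Steps: expose repair-defective yeast to compound; measure growth; express inhibition against vehicle-treated controls.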

[15] = NCI Yeast Anticancer Drug Screen. Data for the rad18 strain (AID 177); details: S. cerevisiae rad18 mutant growth inhibition, hits give high values
How it was run: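 Measured value is growth inhibition of a yeast strain bearing a DNA repair alteration, referenced to vehicle-treated cells.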

[16] = at 5.0 µM (retest, dose inferred, filed as 0.5)
[17] = at 50.0 µM (retest, dose inferred, filed as 5.0)

SMILES: Cc1ccc(C)c(C(=N)c2ccccc2Cc2ccccc2)c1
- growth inhibition ([1]; at 1.2 µM): -5%
- growth inhibition ([1]; at 3.7 µM): 17%
- growth inhibition ([1]; at 11.0 µM): 70% (active)
- growth inhibition ([1]; at 33.0 µM): 94% (active)
- growth inhibition ([1]; at 100.0 µM): 97% (active)
- growth inhibition ([2]; at 1.2 µM): -3%
- growth inhibition ([2]; at 3.7 µM): 10%
- growth inhibition ([2]; at 11.0 µM): 35%
- growth inhibition ([2]; at 33.0 µM): 90% (active)
- growth inhibition ([2]; at 100.0 µM): 97% (active)
- growth inhibition ([3]; at 1.2 µM): -4%
- growth inhibition ([3]; at 3.7 µM): 2%
- growth inhibition ([3]; at 11.0 µM): 31%
- growth inhibition ([3]; at 33.0 µM): 84% (active)
- growth inhibition ([3]; at 100.0 µM): 94% (active)
- growth inhibition ([4]; at 1.2 µM): -3%
- growth inhibition ([4]; at 3.7 µM): 37%
- growth inhibition ([4]; at 11.0 µM): 75% (active)
- growth inhibition ([4]; at 33.0 µM): 94% (active)
- growth inhibition ([4]; at 100.0 µM): 97% (active)
- growth inhibition ([5]; at 1.2 µM): -1%
- growth inhibition ([5]; at 3.7 µM): 7%
- growth inhibition [5, 16]: 60%
- growth inhibition ([5]; at 11.0 µM): 71% (active)
- growth inhibition ([5]; at 33.0 µM): 92% (active)
- growth inhibition [5, 17]: 96% (active)
- growth inhibition ([5]; at 50.0 µM): 98.4% (active)
- growth inhibition ([5]; at 100.0 µM): 95% (active)
- growth inhibition ([6]; at 1.2 µM): 2%
- growth inhibition ([6]; at 3.7 µM): 12%
- growth inhibition [6, 16]: 0%
- growth inhibition ([6]; at 11.0 µM): 72% (active)
- growth inhibition ([6]; at 33.0 µM): 95% (active)
- growth inhibition [6, 17]: 94% (active)
- growth inhibition ([6]; at 50.0 µM): 97.3% (active)
- growth inhibition ([6]; at 100.0 µM): 97% (active)
- growth inhibition [7, 16]: 62%
- growth inhibition [7, 17]: 94% (active)
- growth inhibition ([7]; at 50.0 µM): 97.5% (active)
- growth inhibition ([8]; at 1.2 µM): -3%
- growth inhibition ([8]; at 3.7 µM): 6%
- growth inhibition ([8]; at 11.0 µM): 47%
- growth inhibition ([8]; at 33.0 µM): 95% (active)
- growth inhibition ([8]; at 100.0 µM): 98% (active)
- growth inhibition [9, 16]: 18%
- growth inhibition [9, 17]: 93% (active)
- growth inhibition ([9]; at 50.0 µM): 93.4% (active)
- growth inhibition ([10]; at 1.2 µM): 7%
- growth inhibition ([10]; at 3.7 µM): 29%
- growth inhibition [10, 16]: 13%
- growth inhibition ([10]; at 11.0 µM): 77% (active)
- growth inhibition ([10]; at 33.0 µM): 96% (active)
- growth inhibition [10, 17]: 97% (active)
- growth inhibition ([10]; at 50.0 µM): 97.4% (active)
- growth inhibition ([10]; at 100.0 µM): 95% (active)
- growth inhibition ([11]; at 1.2 µM): -1%
- growth inhibition ([11]; at 3.7 µM): 42%
- growth inhibition ([11]; at 11.0 µM): 78% (active)
- growth inhibition ([11]; at 33.0 µM): 93% (active)
- growth inhibition ([11]; at 100.0 µM): 97% (active)
- growth inhibition ([12]; at 1.2 µM): 0%
- growth inhibition ([12]; at 3.7 µM): 35%
- growth inhibition ([12]; at 11.0 µM): 80% (active)
- growth inhibition ([12]; at 33.0 µM): 92% (active)
- growth inhibition ([12]; at 100.0 µM): 98% (active)
- growth inhibition ([13]; at 1.2 µM): 8%
- growth inhibition ([13]; at 3.7 µM): 60%
- growth inhibition ([13]; at 11.0 µM): 86% (active)
- growth inhibition ([13]; at 33.0 µM): 95% (active)
- growth inhibition ([13]; at 100.0 µM): 97% (active)
- growth inhibition [14, 16]: 45%
- growth inhibition [14, 17]: 94% (active)
- growth inhibition ([14]; at 50.0 µM): 98.2% (active)
- growth inhibition ([15]; at 1.2 µM): -3%
- growth inhibition ([15]; at 3.7 µM): 20%
- growth inhibition ([15]; at 11.0 µM): 67%
- growth inhibition ([15]; at 33.0 µM): 94% (active)
- growth inhibition ([15]; at 100.0 µM): 96% (active)
